Inhibition data for 93 compounds are collected here from PubChem BioAssay AID1566 (Sanford-Burnham Center for Chemical Genomics, 2009).

Out of some 290,000 compounds screened, about 1,800 (0.62%) were called active. Cut-off read from the data, not from the text of the source: active = inhibition above about 50%; inactive = the rest. The sample as a whole holds a higher share of actives than the screen did.

This assay is described as follows: inhibition of NOD2-driven NF-kB reporter – cell-based, luminescence, uHTS, HEK293 (AID 1566). The note with it: HEK293 NOD2/NF-kB luciferase reporter, at 4 µM, hits give high values.
Turning to `Cc1ccc(-n2c(C)nc3ncnc(-c4ccccc4)c32)cc1`, the inhibition is 17.9% (inactive).
Consider `Cc1c(C(=O)N2CCN(c3ccccc3)CC2)sc2ncnc(N3CCN(c4ccccn4)CC3)c12`, for which the inhibition was 39.4% (inactive).
Consider `CCS(=O)(=O)N1CCN(c2ncnc3sc(C)c(C)c23)CC1`, for which the inhibition was 18% (inactive).
To `O=C(CCl)N(c1ccccc1)C1CCS(=O)(=O)C1` (stereo not drawn) belongs 1.5% (inactive); to `CCOC(=O)CNC(=O)CSc1ccc2nnc(-c3ccc(F)cc3)n2n1`, 8.4% (inactive); to `CC(C)Cn1c(=O)c(C(=O)Nc2cnccn2)c(O)c2ccccc21`, 16.2% (inactive).
`COc1ccc(CNCCNC(=O)c2nonc2N)cc1OC`: the inhibition was 11.4% (inactive).
To `COc1cc(C(=O)Nc2scc(-c3ccccc3)c2C(=O)O)cc(OC)c1OC` belongs 13.6% (inactive).
To `Cc1ccc(S(=O)(=O)c2c(N)n(CCN3CCOCC3)c3nc4ccccc4nc23)cc1C` belongs -39.8% (inactive); to `COc1ccc(OC)c(S(=O)(=O)N(C)CC(=O)Nc2ccc3c(c2)OCO3)c1`, 4.6% (inactive); to `CCOC(=O)C1CCCN(S(=O)(=O)c2ccc(OC)c3ccccc23)C1` (stereo not drawn), 8.9% (inactive).
Turning to `CCCCN1C=CC(=C2N=c3cccc([N+](=O)[O-])c3=N2)C=C1`, the inhibition is 7.8% (inactive).
Consider `CC(OC(=O)Cc1ccc(Cl)cc1)C(=O)NCCC1=CCCCC1` (stereo not drawn), for which the inhibition was 17.9% (inactive).
For `N#C/C(=C(/O)COC(=O)c1ccccc1O)c1nc2ccccc2s1`, the inhibition was 52.7% (active).
To `COCCNC(=O)c1cc2cc3ccc(OC)cc3nc2o1` belongs 11.5% (inactive); to `CN(C)S(=O)(=O)c1cccc(NC(=O)c2cnccn2)c1`, 6.9% (inactive); to `O=C1CCCN2N=C(SCC(=O)N3CCCCC3)SC2=N1`, 5.8% (inactive).
In the case of `O=c1c(Cl)c(N2CCCCC2)cnn1-c1nc2ccccc2[nH]1`, the inhibition was -7.2% (inactive).
For `COCc1ccc(CN2CCC(C(=O)Nc3cccc(-c4cscn4)c3)CC2)o1`, the inhibition was 7.2% (inactive).
To `COc1ccccc1Cn1c(=S)[nH]c2cc(C(=O)NCCN(C)C)ccc2c1=O` belongs 20.6% (inactive).
To `Cc1ccc(C(=O)CSc2nnc3ccccn23)c(C)c1` belongs -52.8% (inactive).
Turning to `CC(SCc1ccccc1)C(=O)NC1CCCC1` (stereo not drawn), the inhibition was -2.5% (inactive).
To `CC(C)(C)c1ccc(C(=O)NNC(=O)c2cccc(-n3cnnn3)c2)cc1` belongs 13.7% (inactive); to `CCOC(=O)N1CCN(C(=O)CSc2nc3c(cnn3-c3ccccc3)c(=O)[nH]2)CC1`, 2.1% (inactive); to `O=C(CSc1nc2ccccc2c(=O)[nH]1)Nc1cccc([N+](=O)[O-])c1`, 19.4% (inactive).
To `CCN(CC)c1ccc2cc(-c3nc4ccccc4[nH]3)c(=O)oc2c1` belongs -69.7% (inactive).
To `Cc1cc(C(=O)CN2C(=O)C3CC=CCC3C2=O)c(C)n1-c1ccccc1` (stereo not drawn) belongs -109% (inactive); to `CN(C(=O)Cn1nnc2ccccc2c1=O)C1CCCCC1`, 6.8% (inactive).
`Cc1cccc(NC(=O)COC(=O)C2C3CC4OC(=O)C2C4C3)c1C` (stereo not drawn): the inhibition was -27.4% (inactive).
To `CC1(c2ccccc2)NC(=O)N(CC(=O)Nc2nnc(C3CC3)s2)C1=O` (stereo not drawn) belongs -9.7% (inactive); to `O=C1CCN(C2CCN(Cc3nc(Cc4ccccc4F)no3)CC2)CCN1`, 5.8% (inactive); to `CCOC(=O)N1CCN(C(=O)c2ccc3c(c2)NC(=O)/C(=C/c2ccccc2)S3)CC1`, 9.6% (inactive).
To `COCc1cc(C)nc(SCC(=O)Nc2cc(C(F)(F)F)ccc2N2CCOCC2)c1C#N` belongs 58.6% (active); to `COc1cc(OC)cc(C(=O)N[C@H](C(=O)NCc2ccco2)C(C)C)c1`, 4.8% (inactive); to `COc1ccc(N2CC(C(=O)N3CCN(c4ccccc4OC)CC3)CC2=O)cc1` (stereo not drawn), 12.7% (inactive).
`COc1ccc(C(=O)Nn2c(SCc3cccc([N+](=O)[O-])c3)nc3ccccc3c2=O)cc1`: the inhibition is 40.4% (inactive).
To `O=C(Nc1cccc([N+](=O)[O-])c1)Nc1ccc2c(c1)CCC2` belongs -35.7% (inactive); to `O=C(NCCSCc1ccc(Cl)cc1)c1cccs1`, 6.3% (inactive).
To `COc1ccccc1N1CCN(C(=O)CSc2nnc3c4ccccc4n(CC(=O)O)c3n2)CC1` belongs 9.3% (inactive); to `COc1ccc(NC(=O)c2ccc3c(c2)C(=O)N(Cc2cccnc2)C3=O)c(OC)c1`, -3.5% (inactive).
As to `O=C(c1ccc(Cl)cc1)N1CCCCC(Sc2nnc(-c3ccc4c(c3)OCO4)o2)C1=O` (stereo not drawn), the inhibition was 29.1% (inactive).
As to `Cc1cc(C2=NNC(=NC3CC3)SC2)c(C)n1-c1c(C)n(C)n(-c2ccccc2)c1=O`, the inhibition was -1.3% (inactive).
Turning to `Cc1cccc(C(=O)NC(=S)Nc2ccc(N3CCOCC3)cc2)c1`, the inhibition is 7.7% (inactive).
Consider `Cc1csc(N/N=C/c2ccccn2)n1`, for which the inhibition is -60.9% (inactive).
To `O=C(CSc1ccc(-c2ccc(Cl)cc2)nn1)N1CCCc2ccccc21` belongs -10.9% (inactive); to `O=C(O)COc1ccc(-c2nccc(-c3cccs3)n2)cc1`, 55.9% (active).
To `COc1ccc(-c2[nH]ncc2CN2CCN(c3ccccn3)CC2)c(OC)c1` belongs 11.3% (inactive); to `Cc1ccc(C2=NN(C(=O)CCl)C(c3ccco3)C2)o1` (stereo not drawn), -44.2% (inactive); to `COc1ccc(N(CC(=O)NCCC2=CCCCC2)S(=O)(=O)c2ccccc2)c(OC)c1`, 1.9% (inactive).
To `Cc1cc(C)c(N=C2C(=O)Nc3ccccc32)c(C)c1` belongs 22.5% (inactive); to `Cc1c(C#N)sc2nc(-c3ccccc3)nc(N3CCCC3)c12`, -1.5% (inactive).
With `CN1C(=O)/C(=C/c2ccccc2F)Sc2ccc(C(=O)NCC3CCCO3)cc21` (stereo not drawn), the inhibition is 17% (inactive).
For `COc1ccc(-c2cc(=O)oc3cc(OC(C)C(=O)O)ccc23)cc1` (stereo not drawn), the inhibition was -5.9% (inactive).
In the case of `COc1cc(SC)ccc1C(=O)Nc1nc(C)cs1`, the inhibition is 72.2% (active).
For the compound `O=C(Nc1ccc(Cl)cc1)c1ccc2ncsc2c1`, the inhibition is -66.3% (inactive).
As for `Cc1cccc(Cn2c(O)c(N=NC(=S)Nc3ccccc3F)c3ccccc32)c1`, the inhibition is 18.9% (inactive).
To `COc1ccc(Cl)cc1NC(=S)Nc1ccccc1C` belongs 0.6% (inactive).
Turning to `Cc1csc(NC(=O)CSc2nnc(NC(=O)COc3ccc(Cl)cc3)s2)n1`, the inhibition was -17.3% (inactive).
Take `COC(=O)c1c(-c2ccccc2)csc1NC(=O)CSc1ncnc2sc(C)c(C)c12`: the inhibition was 34.6% (inactive).
For the compound `Cc1cc(C(=O)COC(=O)c2ccccc2NCCO)c(C)n1CC1CCCO1` (stereo not drawn), the inhibition is -4.6% (inactive).
To `Cc1cc(C(=O)CSc2nnc3ccccn23)c(C)n1-c1ccccc1` belongs 66.8% (active); to `N=C(N)SCc1cn(-c2ccccc2)nc1-c1ccc(Br)cc1`, 8.8% (inactive); to `CN1C(=O)C2(C(C#N)=C(N)N(c3ccc(Cl)cc3)C3=C2C(=O)CC(C)(C)C3)c2ccccc21` (stereo not drawn), 5.6% (inactive).
For the compound `CCCCCn1ccc(=N)cc1`, the inhibition was 31.1% (inactive).
As for `COc1ccc(S(=O)(=O)Nc2ccc3c(c2)OCO3)cc1OC`, the inhibition was -22.1% (inactive).
To `Cc1ccc(C(=O)NS(=O)(=O)c2ccc(C)cc2)cc1` belongs -1.5% (inactive); to `O=C(c1ccc(Sc2cccc(Cl)c2)c([N+](=O)[O-])c1)N1CCN(c2ccccn2)CC1`, 9.4% (inactive).
To `O=C(CNc1ccc2ccccc2c1)N/N=C/c1ccc([N+](=O)[O-])o1` belongs -4.1% (inactive).
For `Cc1[nH]n(-c2cccc(Cl)c2)c(=O)c1-c1ccccc1`, the inhibition was 17.3% (inactive).
To `O=C1c2[nH]nc(-c3ccccc3O)c2C(c2cccc(O)c2)N1Cc1ccco1` (stereo not drawn) belongs 24.7% (inactive); to `C=CCc1cccc2cc(C(=O)O)c(=O)oc12`, -2.5% (inactive); to `COc1ccc(/C=C2\CCC/C(=C\c3ccc(OC)c(OC)c3OC)C2=O)c(OC)c1OC`, -10.3% (inactive).
To `COc1ccc(N/C(N)=N/c2nc(CSc3nnc(C)s3)cc(=O)[nH]2)cc1` belongs -37.9% (inactive); to `O=C(N/N=C/c1ccc([N+](=O)[O-])o1)C1CC1`, 23.5% (inactive).
To `COc1ccc(C)cc1Nc1n[n+](-c2ccccc2)c(-c2ccc(N(C)C)cc2)s1` belongs 8.3% (inactive); to `O=C(COc1ccccc1)NN1C(=O)CSC1=S`, 3.5% (inactive).
Turning to `Cc1ccc2nc(NC(=O)c3ccccc3F)sc2c1`, the inhibition was -152% (inactive).
To `CCOC(=O)c1ccc(CC(=O)c2ccc(O)cc2O)o1` belongs 67.3% (active).
To `CC(C)(C)N=C1NN=C(c2ccc(Cl)cc2)CS1` belongs -99% (inactive); to `COc1ccc(-c2csc(N3CCC(c4ccccc4)CC3)n2)cc1`, 13.7% (inactive).
To `Cc1ccc(NS(=O)(=O)c2ccc(-c3cnc(C4CC4)o3)cc2)cc1` belongs -3.1% (inactive).
For `CCCC(=O)N(CCN1CCOCC1)c1nc2c(OCC)cccc2s1`, the inhibition was 5.2% (inactive).
To `CCc1n(CC(O)COCC2CC=CCC2)c2ccccc2[n+]1C` (stereo not drawn) belongs 55.3% (active).
As to `O=[N+]([O-])c1cccc(-c2cc(C(F)(F)F)n3nc(-c4ccccc4)cc3n2)c1`, the inhibition was 26.1% (inactive).
For the compound `Cc1ccc(-c2cn3cc(C)ccc3n2)cc1`, the inhibition is 71.8% (active).
With `O=c1sc2ccccc2c(N2CCOCC2)c1[N+](=O)[O-]`, the inhibition is 8.4% (inactive).
To `COC(=O)CCn1nnc(-c2cccs2)n1` belongs 6.8% (inactive).
As to `C(=N\Nc1ccccn1)/c1ccc2c(c1)OCCO2`, the inhibition was -125% (inactive).
Turning to `CC1(C)Cc2c(c(-c3ccco3)nc3sc4c(NCCO)ncnc4c23)CO1`, the inhibition is 16.6% (inactive).
To `CCC(CC)c1nnc(NC(=O)C2CC(=O)N(C3CCCC3)C2)s1` (stereo not drawn) belongs 8% (inactive); to `O=S(=O)(Nc1cc(Sc2cccc3cccnc23)c(O)c2ccccc12)c1ccccc1`, 95.9% (active); to `CCN(CCCNC(=O)C1CCN(S(=O)(=O)N2CCC3(CC2)OCCO3)CC1)c1ccccc1`, 5.4% (inactive).
To `COc1ccc(S(=O)(=O)N(Cc2cc3cc(C)ccc3[nH]c2=O)CC2CCCO2)cc1` (stereo not drawn) belongs 16.6% (inactive).
